dFosB activator – activators of delta FosB homodimer, primary screen, biochemical, fluorescence polarization, TAMRA-CDK5 oligo, single point | Protein FosB (Mus musculus), P13346 | purified delta FosB; percent of positive-control signal above neutral wells | activation, % at 25 µM | 0.99% of 340,000 active | AID 493131, 2011;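 active = mean activation above about 17%, with every replicate also reaching it, limit read from the data, passing the limit was not always enough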
FID counter – compounds displacing fluorescent DNA intercalator, primary screen, artefact control for HCV NS3 helicase inhibitor project, biochemical, FID fluorescence. DNA fluorescent intercalator displacement. 0.17% of 290,000 active. AID 1845, 2009. inhibition, % at 7.9 µM; in the data active = inhibition above about 37%;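 also: higher means more ethidium bromide displaced from hairpin DNA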
MEKK2mut PB1 HTS – MEK5 binding signal on mutant MEKK2 PB1, primary screen, biochemical, multiplex bead flow cytometry, Alexa488-MEK5; Alexa488-MEK5 binding to MEKK2 mutant; 0.35% of 290,000 active; percent response, % at 10 µM; in the data active = percent response above about 24%, passing the limit was not always enough
MEKK3 PB1 HTS – modulators of MEKK3-MEK5 PB1 binding, primary screen, biochemical, wildtype MEKK3, multiplex bead flow cytometry, Alexa488-MEK5; 1.4% of 290,000 active; binding response (% of control), % at 10 µM; AID 1529, 2009; Mitogen-activated protein kinase kinase kinase 3 (Homo sapiens), Q99759; bead-based flow cytometry, Alexa488-MEK5 binding to MEKK3; actives lie on both sides; 0 = blocked by unlabeled MEK5, 100 = vehicle;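 active = binding response more than 3 SD above or below the average of its plate-row segment, actives on both sides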;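 also: Alexa488 bead fluorescence after subtracting the streptavidin-only scavenger bead signal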
Target sequence (Q99759 whole entry, looked up): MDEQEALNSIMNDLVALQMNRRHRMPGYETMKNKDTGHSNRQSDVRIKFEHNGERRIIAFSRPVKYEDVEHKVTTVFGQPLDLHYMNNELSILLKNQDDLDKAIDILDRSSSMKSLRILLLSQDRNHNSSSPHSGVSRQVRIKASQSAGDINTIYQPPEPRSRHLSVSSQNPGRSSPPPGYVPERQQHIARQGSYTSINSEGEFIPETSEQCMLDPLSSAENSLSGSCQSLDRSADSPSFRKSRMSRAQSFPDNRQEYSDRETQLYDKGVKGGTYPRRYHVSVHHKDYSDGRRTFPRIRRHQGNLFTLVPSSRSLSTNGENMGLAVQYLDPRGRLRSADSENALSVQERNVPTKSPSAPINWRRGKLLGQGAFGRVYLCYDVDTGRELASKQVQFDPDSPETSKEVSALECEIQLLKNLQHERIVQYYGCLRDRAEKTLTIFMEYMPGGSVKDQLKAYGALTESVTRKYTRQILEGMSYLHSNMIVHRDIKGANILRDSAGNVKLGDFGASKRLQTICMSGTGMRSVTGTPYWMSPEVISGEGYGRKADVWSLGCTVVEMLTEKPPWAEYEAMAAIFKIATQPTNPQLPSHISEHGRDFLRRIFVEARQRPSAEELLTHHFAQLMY
MEKK2wt PB1 HTS – modulators of MEK5 binding to wildtype MEKK2, primary screen, biochemical, multiplex bead flow cytometry, Alexa488-MEK5; Mitogen-activated protein kinase kinase kinase 2 (Homo sapiens), Q9Y2U5; Alexa488-MEK5 binding to MEKK2 WT; actives lie on both sides; binding response (% of control), % at 10 µM; 1.1% of 290,000 active; AID 1531, 2009; in the data active = binding response below about 67% or above about 130%
MEKK2wt confirm – modulators of MEK5 binding to wildtype MEKK2, confirmation, biochemical, single concentration, multiplex bead flow cytometry; shares compounds with MEKK3 PB1 HTS; Alexa488-MEK5 binding to MEKK2 WT; actives lie on both sides; binding response (% of control), % at 10 µM; 2.4% of 5,900 active; AID 1892, 2009; in the data active = binding response below about 16% or above about 210%; inactive = in between
MEKK2mut-MEK5 – mutant MEKK2 PB1-MEK5 binding signal retest – biochemical, single concentration, multiplex bead flow cytometry, confirmation. AID 1893, 2009. 2% of 5,900 active. percent response, % at 10 µM. shares compounds with MEKK3 PB1 HTS. Alexa488-MEK5 binding to MEKK2 mutant; in the data active = percent response mostly above about 71%, no sharp cut-off; inactive = mostly below about 38%;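 also: higher means compound restores mutant binding toward wildtype level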
MEKK3-MEK5 inh – MEKK3 wild-type PB1 binding to MEK5, inhibitors, confirmation, biochemical, bead multiplex flow cytometry, single concentration, wildtype. shares compounds with MEKK3 PB1 HTS. Alexa488-MEK5 binding to MEKK3; hits give low values. binding response (% of control), % at 10 µM. 1.8% of 5,900 active;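 active = binding response below 72% of control, or above a set upper limit, though filed actives all read lower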;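 also: lower values mean stronger disruption of MEK5 binding to MEKK3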
Each line names hits and unclear results; the compound was inactive in the other large screens (follow-up assays come after a bar, where shown); [ ] = remark or other dose. A selection: hits, their analogues and other compounds. The true share with any hit is near 2.9%.

O=C1NC(c2cccc3ccccc23)Nc2ccccc21 (configuration not stated)	none (no result: FID counter, MEKK2mut PB1 HTS, MEKK3 PB1 HTS, MEKK2wt PB1 HTS)
COc1ccc(/C=N/NC(=O)c2ccc(O)cc2O)cc1CSc1ccccn1	MEKK3 PB1 HTS 136 | MEKK2wt confirm inactive | MEKK2mut-MEK5 inactive | MEKK3-MEK5 inh inactive
CCn1c(SCC(=O)Nc2cccc(NC(C)=O)c2)nc2c([nH]c3ccccc32)c1=O	none
CC1C=CCC2C(=O)N(c3cccc(C(=O)NCc4ccccc4)c3)C(=O)C12 (configuration not stated)	none
Cc1ccc(S(=O)(=O)N(C)c2ccc(OC(=O)CN3C(=O)NC4(CCCC4)C3=O)cc2)cc1	none (no result: FID counter, MEKK2mut PB1 HTS, MEKK3 PB1 HTS, MEKK2wt PB1 HTS)
O=C(CSc1nccn1-c1ccccc1)NO	MEKK2mut PB1 HTS 51, MEKK3 PB1 HTS 33[inhibitor] | MEKK2wt confirm inactive | MEKK2mut-MEK5 inactive | MEKK3-MEK5 inh inactive
CCOC(=O)Cn1nc(C)c2c1CCCC2=O	none
COc1ccc(S(=O)(=O)N2CCC(C(=O)N3CCCCC3)CC2)cc1OC	MEKK3 PB1 HTS 130 | MEKK2wt confirm inactive | MEKK2mut-MEK5 inactive | MEKK3-MEK5 inh inactive
CCOc1cc(/C=N/NC(N)=O)cc(Br)c1OCC(=O)Nc1ccccc1C	MEKK3 PB1 HTS 122 | MEKK2wt confirm inactive | MEKK2mut-MEK5 inactive | MEKK3-MEK5 inh inactive
COc1cc(C(=O)N/C(=C\c2cn(C)c3ccccc23)C(=O)NCCN2CCOCC2)cc(OC)c1OC	none
O=C(NNc1nc(-c2ccccc2)cs1)c1cccs1	MEKK3 PB1 HTS 69[inhibitor] (no result: dFosB activator) | MEKK2wt confirm inactive | MEKK2mut-MEK5 inactive | MEKK3-MEK5 inh inactive
CCCC(=O)NC(=S)Nc1nc(-c2ccc(OC)cc2)cs1	MEKK3 PB1 HTS 137 | MEKK2wt confirm inactive | MEKK2mut-MEK5 inactive | MEKK3-MEK5 inh inactive
O=C(CN1C(=O)/C(=C/c2ccccc2)Sc2ccccc21)NCCCN1CCOCC1	none
CC(NS(=O)(=O)c1cccc(C(=O)NCc2ccncc2)c1)c1ccccc1 (configuration not stated)	none (no result: FID counter, MEKK2mut PB1 HTS, MEKK3 PB1 HTS, MEKK2wt PB1 HTS)
CCc1ccc(C(=O)NNC(=O)c2cccc(S(=O)(=O)N3CCN(C)CC3)c2)cc1	none (no result: FID counter, MEKK2mut PB1 HTS, MEKK3 PB1 HTS, MEKK2wt PB1 HTS)
O=C(NC1CCCC1)c1ccc(S(=O)(=O)N2CCOCC2)cc1	MEKK3 PB1 HTS 131 | MEKK2wt confirm inactive | MEKK2mut-MEK5 inactive | MEKK3-MEK5 inh inactive
COc1ccc(S(=O)(=O)Nc2ccccc2OC)cc1N=Nc1c(O)[nH]c(=S)[nH]c1=O	none (no result: FID counter, MEKK2mut PB1 HTS, MEKK3 PB1 HTS, MEKK2wt PB1 HTS)
Cc1cccn2c(=O)c3cc(C(=O)NCCN4CCOCC4)c(=N)n(CCN4CCOCC4)c3nc12	none
O=C(NCc1ccco1)C1CC(c2ccc(F)cc2)=NO1 (configuration not stated)	MEKK3 PB1 HTS 73.0[inhibitor] | MEKK2wt confirm inactive | MEKK2mut-MEK5 inactive | MEKK3-MEK5 inh inactive
CC[C@@H](C)[C@H](CNC)NC[C@@H](Cc1cccc2ccccc12)NCCc1cccc(C(F)(F)F)c1	dFosB activator 19, MEKK2mut PB1 HTS 74, MEKK2wt PB1 HTS 318 | MEKK2wt confirm 247 | MEKK2mut-MEK5 101 | MEKK3-MEK5 inh inactive
CC1O[C@@H](O[C@H](C)CC[C@@H](C)O[C@H]2OC(C)[C@@H](O)C[C@H]2O)C(O)C[C@H]1O (some centres not stated)	none (no result: FID counter, MEKK2mut PB1 HTS, MEKK3 PB1 HTS, MEKK2wt PB1 HTS)
Cc1ccc(C)c(NC(=O)C2CC=CCC2C(=O)O)c1 (configuration not stated)	none

Screens as filed in PubChem.
